This excerpt belongs to a sample that is enriched for hits.
IL1B secr inh: inhibitors of inflammasome signaling (IL-1 beta secretion) | AID 743279 | activity change, % at 57.5 µM | THP-1 LPS/ATP IL-1B secretion, AlphaLISA, 16 h; active compounds read low | hit rate 4.7% among 360,000; in the data active = activity change below about -50%; inconclusive = mostly about -30% to -49%
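THP-1 cells pretreated 1 hr with compounds (up to 57.5 uM final), then stimulated with LPS (250 ng/mL final) plus ATP (1.25 mM final); secreted IL-1B measured by AlphaLISA after 16 hr, decreased signal indicating inhibition.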
HT1080 IDH1KD tx: toxicity to HT-1080 IDH1 knockdown cells (counter line); HT-1080 IDH1 knockdown viability, ATP luminescence, 48 h; Potency, µM (series often up to 46.1 µM), inactives show at the top dose activity, negative = toxicity, hits mostly cytotoxic; hit rate 2% among 360,000;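 note: potency is the fitted concentration of half-maximal effect; 0% = DMSO wells and -100% = cell-free medium wells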
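% activity derives from luminescence (CellTiter-Glo), normalised to DMSO and no-cell wells. HT-1080-IDH1KD cells, 750/well, had 48 h compound exposure at 37 °C.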
DT40 TDP1 CPT: growth inhibition of DT40 Tdp1-/-;hTDP1 cells with camptothecin (screen for TDP1 inhibitors); chicken DT40 Tdp1-/-;hTDP1 cells + 20 nM CPT, ATP luminescence, 48 h; Potency, µM (titrated, usually from 46.2 µM), for inactives: at the top dose activity change, negative = growth inhibition, most hits filed as inhibitors; hit rate 12% among 420,000; note: potency is the fitted concentration of half-maximal effect; nearly all actives have a fitted effect of over 55% in size
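Chicken DT40 Tdp1-/- cells stably complemented with human TDP1 were seeded at 400 cells/well in medium containing 20 nM camptothecin, exposed to pin-transferred compounds, and grown at 37 °C for at least 48 hr. Viability was read as ATP luminescence.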
12-LOX inh: blocks human arachidonate 12S-lipoxygenase; purified 12hLO, xylenol orange hydroperoxide absorbance; Potency, µM (doses to about 108 µM), for the others: top-dose activity change, negative = inhibition, actives largely listed as inhibitors; hit rate 1.1% among 580,000; AID 1671190; note: potency is the fitted concentration of half-maximal effect
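Purified human 12hLO (150 nM final) in 25 mM Hepes, 0.01% Triton X-100, pH 7.0 was preincubated 15 min at room temperature with compound. Then 40 uM arachidonic acid was added, 30 min. Hydroperoxide was read by Fe-XO absorbance ratio 573/405 nm.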
HT1080-NT tox: kills 2HG-producing HT-1080-NT fibrosarcoma cells | Potency, µM (series often up to 46.1 µM), without a hit: at the top dose activity, negative = less viability, actives largely listed as cytotoxic | HT-1080-NT fibrosarcoma viability, CellTiter-Glo ATP luminescence, 48 h | hit rate 1.6% among 360,000;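 note: NT is the 2HG producing partner of a matched IDH1 knockdown line; potency is the fitted concentration of half-maximal effect; 0% = DMSO-treated cells and -100% = media-only wells without cells; nearly all actives have a fitted effect of over 55% in size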
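Compounds were tested in concentration-response format on HT-1080-NT cells for 48 hours at 37 degrees C. Cell viability came from CellTiter-Glo luminescence; curves were classified by r2, response magnitude and activity.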
TDP1 cell noCPT: qHTS for Inhibitors of human tyrosyl-DNA phosphodiesterase 1 (TDP1): qHTS in cells in absence of CPT; Potency, µM (series often up to 46.2 µM), without a hit: top-dose activity change, negative = growth inhibition, usual class: inhibitors; AID 686978, 2013; DT40 Tdp1-/- hTDP1 cells, no CPT, ATP luminescence, 48 h; hit rate 15% among 420,000; note: potency is the fitted concentration of half-maximal effect; nearly all actives have a fitted effect of over 55% in size
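Luminescent ATP content (CellTiter-Glo) served as the growth readout. Knockout chicken DT40 cells expressing human TDP1 were exposed to compounds without camptothecin for a minimum 48 hr at 37 °C.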
* marks the source's active call; other numbers are inactive results; ? = inconclusive; . = no result shown; [ ] = another dose, or the depositor's remark. Unless noted, calls come from the whole dose curve; as a rule, active = well fitted curve in the direction sought with a large enough effect; inconclusive = small, poorly fitted or top-dose-only effect, or another doubt; inactive = no such curve, though single readings can be large; an effect the other way counts as inactive or inconclusive. Unless noted, % is set by controls: 0 for no effect and ±100 for the full control effect.

SMILES	IL1B secr inh	HT1080 IDH1KD tx	DT40 TDP1 CPT	12-LOX inh	HT1080-NT tox	TDP1 cell noCPT
O=C(Nc1ccccc1F)Nc1ccccc1F	4.3	7.0%	?	-3.1%	1.9%	-20.8%
CSc1ccc(CN2CCC(Cc3ccccc3)CC2)cc1	-3.6	-11.3%	?	1.58µM*	-1.1%	?
O=C(c1ccc2ncsc2c1)N1CCN(c2nc3ccc(F)cc3s2)CC1	.	.	.	0.9%	.	.
CCN1CCCc2cc(CN(CCN3CCOCC3)C(=O)Nc3ccc(C)c(C)c3)ccc21	?	-17.7%	?	-9.6%	-3.5%	25.9µM*
S=C(NC1CCCCC1)c1ccccc1	.	.	.	31.6µM*	.	.
Cc1ccc(OCC(=O)c2c(N)n(C)c(=O)n(C)c2=O)c([N+](=O)[O-])n1	0.0	-0.2%	-18.4%	8.0%	4.6%[9.24 µM]	2.4%
COc1ccc(N=C2NC(=O)/C(=C\c3ccco3)S2)cc1	3.0	-4.0%	-11.9%	-8.6%	-1.5%	?
COc1ccc(CCNC(=O)CCS(=O)(=O)c2ccc3c(c2)NC(=O)CO3)cc1OC	0.4	1.6%	-12.5%	11.8%	17.0%	28.0%
CCOC(=O)N1CCC(N(C(=O)Nc2ccc(Cl)c(Cl)c2)C(C)CC)CC1 (stereo unspecified)	-84.8*	-25.3%	23.1µM*	6.6%	?	10.3µM*
Cc1ccc(S(=O)(=O)CCC(=O)N(CCCN2CCOCC2)c2nc3ccccc3s2)cc1	-72.0*	-10.9%	2.31µM*	-17.3%	-4.9%	2.91µM*
COc1cc(NC(=O)N2CC(c3nnc(C(C)C)o3)C3(CCOCC3)C2)cc(OC)c1 (stereo unspecified)	.	.	.	-8.0%	.	.
Clc1ccc(-c2nc(-c3cccc(Br)c3)no2)s1	.	.	.	-4.6%	.	.
CCn1c(=NC(=O)c2ccc(S(=O)(=O)N3CCCCC3)cc2)sc2cccc(OC)c21	.	.	2.59µM*	-10.8%	.	1.46µM*
Cc1cc(C)cc(NC(=O)Cn2c(=O)oc3cc(S(=O)(=O)N4CCCC4)ccc32)c1	.	.	?	-15.0%	.	20.6µM*
CCc1ccc(Sc2cc(C(=O)NCc3ccccc3OC)c3ccccc3n2)cc1	.	.	20.6µM*	-14.3%	.	18.4µM*
C[n+]1ccc(/C=C/c2cccs2)cc1	14.3	?	-18.7%	-17.9%	-20.1%	-14.4%
Cc1cccc(OCC(=O)Nc2ccc3nc(Nc4cccc(C(F)(F)F)c4)cc(C)c3c2)c1	.	.	20.6µM*	-4.6%	.	13µM*
CCc1ccc(-n2nc3ccc(NC(=O)c4cc5ccccc5o4)cc3n2)cc1	.	.	?	-27.9%	.	4.61µM*
CN(C(=O)CCc1c[nH]c2ccccc12)c1ccccc1	.	.	.	-7.7%	.	.
CN1CCC2(CC1)CCN(C(=O)c1ccncc1)CC2	.	.	6.4%	-1.5%[57.4 µM]	.	-0.4%
CC1=C(C(=O)N2CCOCC2)CC(CC(=O)NCc2cccs2)C(=O)N1Cc1ccccc1 (stereo unspecified)	3.1	8.6%	-1.0%	?	10.4%	13.6%
Cc1cc(C)c(NC(=O)CCCN2C(=O)COc3ccc(C)cc32)c(C)c1	.	.	?	-10.2%	.	16.4µM*
O=C1CN(S(=O)(=O)c2ccc(Br)cc2)c2ccccc2N1	-13.7	-11.2%	-6.5%	-6.2%	0.0%	-5.1%

Screening results as filed in PubChem.
